Laboratory results: PubChem BioAssay (NCI)
The panel holds about 83,000 compounds, 20% with a hit somewhere; the sample as a whole holds those more often.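 Negative percent growth values reflect cell death: -40 means 40% of the cells present at the start died, and -100 means all died.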 A number with no mark means an inactive call. The source made the active and inactive calls. How the source made its calls: active means growth percent below 10; inactive means the rest.

The compounds below were run on SR leukemia (assay: NCI-60 one-dose screen, 48 h (100 = growth as untreated, 0 = no growth, -100 = all killed)). Conditions: 10 µM unless noted.
`O=C(Nc1ccccc1)Oc1cccc2cccnc12` was tested, and the growth was 48.2%.
In the case of `O=c1[nH]c(-c2ccccn2)nc2sc3c(c12)CCCCCC3`, the growth is reported as 22.1%.
Work on `CC(=O)N(CC(O)CO)c1c(I)c(C(=O)NCCO)c(I)c(C(=O)NCC(O)CO)c1I` (configuration not stated) yielded a growth of 77.2%.
In the case of `COc1ccc(-c2nc3sc(C)nn3c2-c2nc3cc(C)c(C)cc3[nH]2)cc1`, the growth is reported as 76.6%.
For `O=C(C[Si](CC(=O)c1cccc(C(F)(F)F)c1)CC(=O)c1cccc(C(F)(F)F)c1)c1cccc(C(F)(F)F)c1`, the growth was 5.27% (active).
`Cc1ccc(C2SCC(=O)N2NC(=O)c2[nH]c3ccc(F)cc3c2-c2ccccc2)cc1` (configuration not stated) showed a growth of 76.1%.
`CCCCCCCCCCCCSC1=CC(=O)C=CC1=O` showed a growth of 71.5%.
`O=C1/C(=C/c2ccc(Oc3ccccc3)cc2)N=C(c2ccccc2)N1CCc1cccs1` gave a growth of 81%.
Compound `COc1ccc(Nc2[nH]n(C3=Nc4ccccc4Sc4ccccc43)c(=O)c2C#N)cc1` has a growth of 70.8%.
In the case of `FC(F)(F)c1cc(CNc2ncc(Br)c(Cl)n2)cc(C(F)(F)F)c1`, the growth is reported as 85.8%.
For `COc1cc(CNCCCN2C(=O)c3ccc4c5c(ccc(c35)C2=O)C(=O)N(CCCNCc2cc(OC)c(OC)c(OC)c2)C4=O)cc(OC)c1OC`, the growth was -3.1% (active).
For `CCCCc1ccc(C(O)(CCN2CC3CCC(CC3)C2)c2ccccc2)cc1` (configuration not stated), the growth was 68%.
In the case of `CC(C)NCC(O)COc1ccc(CCOCC2CC2)cc1` (configuration not stated), the growth is reported as 78.3%.
In the case of `Oc1cccc(Nc2nc(-c3ccccn3)cs2)c1`, the growth is reported as 87.8%.
`O=C(O)CCN1CCN(c2cccc(Cl)c2)CC1` showed a growth of 88%.
With `CCCCC(CCCC)(S(=O)(=O)CC)S(=O)(=O)CC` the growth was 92.3%.
With `COc1ccc(/C=C2\CN(Cc3cn(CCCNc4ccnc5cc(Cl)ccc45)nn3)C/C(=C\c3ccc(OC)cc3)C2=O)cc1` the growth was -6.55% (active).
`Cn1c2c(cc(S(=O)(=O)c3ccccc3)c1=O)CCc1c-2cnn1-c1cccc(Cl)c1` gave a growth of 77.6%.
For `CCOc1ccc(-c2cnnn2-c2nonc2-n2cccc2)cc1`, the growth was 1.35% (active).
In the case of `COc1ccc(-c2csc3c2-n2cccc2C3=O)cc1O`, the growth is reported as -6.8% (active).
With `O=C1OCC2=C1C(c1ccc3c(c1)OCO3)CC(=O)N2c1cccc(Cl)c1` (configuration not stated) the growth was 98.6%.
In the case of `COc1cc2nc(N3CCC[C@H](NC4=CC(=O)c5ccccc5C4=O)C3)nc(N)c2cc1OC`, the growth is reported as -20.1% (active).
`CC1SC(c2ccc(Cl)cc2)N(CCc2cccs2)C1=O` (configuration not stated) was tested, and the growth was -1.75% (active).
`C[C@@H](Oc1cc(-c2cnn(C3CC4(CNC4)C3)c2)cnc1N)c1c(Cl)ccc(F)c1Cl` was tested, and the growth was -24.6% (active).
For `Cc1nn(-c2ccccc2)c2nc3nc4c(c(N)c3c(-c3ccc(Cl)cc3)c12)CCC4`, the growth was -25.9% (active).
In the case of `COc1ncnc2c1ncn2C/C(Br)=C(\Br)CCl`, the growth is reported as 8.2% (active).
With `CCOC(=O)C(CC(c1ccccc1)N1CCCCC1)[N+](=O)[O-]` (configuration not stated) the growth was 77.7%.
Compound `O=c1nc(NO)[nH]c(=O)n1Cc1ccc(F)cc1` has a growth of 103%.
In the case of `CCN(CC)CCCNc1ccc(C)c2sc3ccccc3c(=O)c12`, the growth is reported as -11.8% (active).
`Cn1cc(C(=O)NCCC(=N)N)cc1NC(=O)CN=C(N)N` gave a growth of 104%.
With `Cc1cc(=O)c2c(C)ccc(C)c2[nH]1` the growth was 110%.
In the case of `COc1ccc(OC2=C(C#N)C(=N)N3c4ccccc4Sc4ccccc4C3N2)cc1` (configuration not stated), the growth is reported as 104%.
`O=c1onc(-c2ccccc2)c2ccccc12` showed a growth of 101%.
Work on `O=C1C(Cl)=C(NCCCN2CCOCC2)C(=O)c2ccccc21` yielded a growth of 39.2%.
In the case of `CCCCc1ccc(NC(=O)C(F)(F)F)cc1`, the growth is reported as 86.4%.
In the case of `O=C1CC(c2ccsc2)c2snc(-c3ccc(Cl)cc3)c2N1` (configuration not stated), the growth is reported as 20.9%.
With `COc1ccc2nc(-n3nc(C)cc3C)c(-n3nc(C)cc3C)nc2c1` the growth was 95%.
